The results in this text go back to PubChem BioAssay.

The test system of test [1] is Aerobactin synthetase IucA (Klebsiella pneumoniae). Kind of test: inhibition of K. pneumoniae IucA enzyme – biochemical, Tocris library, absorbance (AID 1345561; call rule not given here;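 note: 100% = enzyme without compound and 0% = no enzyme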). The note with it: purified IucA enzyme assay, absorbance (OD) read-out; stronger effect = lower value;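 tested at 8 µM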.
Test [2] can be described thus: rescue of PC12 cells from polyQ htt toxicity – LDH release (AID 1610). Conditions: PC12 mutant huntingtin toxicity, final LDH at 4 uM, stronger effect = lower value.
The nature of test [3]: chitosan synthesis blockers in C. neoformans – flow cytometry, Cibacron Brilliant Red staining (AID 1347148; call rule not given here;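 note: compound exposure lasted three days at 37 degrees C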). The note with it: Cryptococcus neoformans chitosan, stronger effect = lower value; at 10 µM unless noted.
Test [4] is described as follows: growth inhibition, single agents and combos, LFS_MB_1R, cell-based, cisplatin or BGB combos, synergistic combos for chromothripsis tumors (AID 1671452).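 Note: cells exposed for 96 hours before readout.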 Conditions: LFS_MB_1R medulloblastoma cells, stronger effect = higher value.
A short description of test [5]: growth inhibition, single agents and combos, CRL2098, cell-based, BGB or cisplatin IC20 combos, synergistic combos for chromothripsis tumors (AID 1671454).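 Note: cells exposed for 96 h before readout; 0% = vehicle DMSO and 100% = killing by high DMSO.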 Conditions: CRL2098 osteosarcoma cells, drug combinations, stronger effect = higher value.
Test [6] in a line: growth inhibition, single agents and combos, HD-MB03, cell-based, BGB or cisplatin IC20 combos, synergistic combos for chromothripsis tumors (AID 1671455; in the data active = inhibition above about 83%;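 note: 0% = vehicle DMSO and 100% = high DMSO as cytotoxic control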). The note with it: HD-MB03 medulloblastoma cells, stronger effect = higher value.
Test [7] in a line: growth inhibition, single agents and combos, UWB1.289, cell-based, BGB or cisplatin combos, synergistic combos for chromothripsis tumors (AID 1671456).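 Note: cells exposed to compound for four days; 0% = vehicle DMSO and 100% = killing by high DMSO.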 The note with it: UWB1.289 ovarian carcinoma cells, stronger effect = higher value.
Test [8] can be described thus: growth inhibition, single agents and combos, LFS_MB_2R, cell-based, cisplatin combos, synergistic combos for chromothripsis tumors (AID 1671457).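 Note: cells exposed to compound for four days before readout.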 The note with it: LFS_MB_2R medulloblastoma cells, stronger effect = higher value.
Test [9] can be described thus: UWB1.289_BRCA1 ovarian cancer growth, cell-based, BGB or cisplatin combinations (AID 1671459). The note with it: UWB1.289 BRCA1 ovarian carcinoma, drug combinations, stronger effect = higher value.
Test [10] in a line: drug combination toxicity in non-malignant astrocytes – cell-based, BGB or cisplatin IC20 combos, cytotoxicity control for chromothriptic childhood tumor combination screen (AID 1671460).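 Note: cells exposed to compounds for 96 hours before viability readout; 0% = vehicle and 100% = killing control.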 The note with it: Human astrocytes, viability inhibition, drug combinations, at 0.5 µM, stronger effect = higher value.
Test [11] has as its target Huntingtin (Homo sapiens) (UniProt P42858). In words: mutant huntingtin aggregation blockers – QA1, dose response (AID 1584). Conditions: in vitro mutant huntingtin aggregation assay; confirmation test; at 10 µM; stronger effect = lower value.
Test [12] can be described thus: compounds altering HSF1 focus formation in cells – imaging, Selleck Cancer Library (AID 1347162; in the data active = plate-normalised HSF1 focus index below about 0.46). The note with it: human cells, HSF1 nuclear foci imaging, at 10 µM; SSMD: measured here: HSF1 foci SSMD mean; cell count: measured here: cell number; plate-normalised HSF1 focus index: stronger effect = lower value.
The nature of test [13]: glutamate excitotoxicity neuroprotectants – cell-based, TUNEL DNA degradation staining, MNGlu (AID 1594; call rule not given here). Conditions: motor neurons, glutamate-induced death, at 1 µM, stronger effect = higher value.
A short description of test [14]: selective SMN2 exon splicing luciferase activators – cell-based, SMN2/SMN1 luciferase reporters (AID 1598; call rule not given here). Conditions: SMN2 vs SMN1 luciferase splicing reporter cells, at 10 µM; SMN1 luciferase ratio: measured here: SMN1 luciferase reporter average; SMN2 luciferase ratio: measured here: SMN2 luciferase reporter average, stronger effect = higher value; SMN2/SMN1 luciferase ratio: stronger effect = higher value.

Setting [15] is: measured here: combination with BGB IC40, at 0.05 µM.
Where [16] appears, read: measured here: combination with cisplatin, at 0.5 µM.
Setting [17] is: measured here: combination with cisplatin, at 5 µM.
Setting [18] is: measured here: combination with BGB at IC20, at 0.5 µM.
The mark [19] stands for this setting: measured here: combination with cisplatin at IC20, at 0.5 µM.
Setting [20] is: measured here: combo with BGB at IC20, at 0.5 µM.
Where [21] appears, read: measured here: combo with cisplatin at IC20, at 0.5 µM.
Setting [22] is: measured here: inhibition with BGB combination, at 0.05 µM.
Setting [23] is: measured here: inhibition with cisplatin combination, at 0.05 µM.
[24] abbreviates: BGB combination, concentration series, at 5 µM.
[25] abbreviates: cisplatin combination, concentration series, at 5 µM.
Where [26] appears, read: measured here: combo with BGB IC20.
[27] abbreviates: measured here: combo with cisplatin IC20.

Results filed as inconclusive are left out. Active and inactive are the calls of the source. Cut-off read from the data, not from the text of the source, unless noted: active = inhibition above about 80%; inactive = the rest. Peptide text beside a SMILES is read from it.

Chain of Huntingtin (Homo sapiens) (P42858 whole entry, looked up): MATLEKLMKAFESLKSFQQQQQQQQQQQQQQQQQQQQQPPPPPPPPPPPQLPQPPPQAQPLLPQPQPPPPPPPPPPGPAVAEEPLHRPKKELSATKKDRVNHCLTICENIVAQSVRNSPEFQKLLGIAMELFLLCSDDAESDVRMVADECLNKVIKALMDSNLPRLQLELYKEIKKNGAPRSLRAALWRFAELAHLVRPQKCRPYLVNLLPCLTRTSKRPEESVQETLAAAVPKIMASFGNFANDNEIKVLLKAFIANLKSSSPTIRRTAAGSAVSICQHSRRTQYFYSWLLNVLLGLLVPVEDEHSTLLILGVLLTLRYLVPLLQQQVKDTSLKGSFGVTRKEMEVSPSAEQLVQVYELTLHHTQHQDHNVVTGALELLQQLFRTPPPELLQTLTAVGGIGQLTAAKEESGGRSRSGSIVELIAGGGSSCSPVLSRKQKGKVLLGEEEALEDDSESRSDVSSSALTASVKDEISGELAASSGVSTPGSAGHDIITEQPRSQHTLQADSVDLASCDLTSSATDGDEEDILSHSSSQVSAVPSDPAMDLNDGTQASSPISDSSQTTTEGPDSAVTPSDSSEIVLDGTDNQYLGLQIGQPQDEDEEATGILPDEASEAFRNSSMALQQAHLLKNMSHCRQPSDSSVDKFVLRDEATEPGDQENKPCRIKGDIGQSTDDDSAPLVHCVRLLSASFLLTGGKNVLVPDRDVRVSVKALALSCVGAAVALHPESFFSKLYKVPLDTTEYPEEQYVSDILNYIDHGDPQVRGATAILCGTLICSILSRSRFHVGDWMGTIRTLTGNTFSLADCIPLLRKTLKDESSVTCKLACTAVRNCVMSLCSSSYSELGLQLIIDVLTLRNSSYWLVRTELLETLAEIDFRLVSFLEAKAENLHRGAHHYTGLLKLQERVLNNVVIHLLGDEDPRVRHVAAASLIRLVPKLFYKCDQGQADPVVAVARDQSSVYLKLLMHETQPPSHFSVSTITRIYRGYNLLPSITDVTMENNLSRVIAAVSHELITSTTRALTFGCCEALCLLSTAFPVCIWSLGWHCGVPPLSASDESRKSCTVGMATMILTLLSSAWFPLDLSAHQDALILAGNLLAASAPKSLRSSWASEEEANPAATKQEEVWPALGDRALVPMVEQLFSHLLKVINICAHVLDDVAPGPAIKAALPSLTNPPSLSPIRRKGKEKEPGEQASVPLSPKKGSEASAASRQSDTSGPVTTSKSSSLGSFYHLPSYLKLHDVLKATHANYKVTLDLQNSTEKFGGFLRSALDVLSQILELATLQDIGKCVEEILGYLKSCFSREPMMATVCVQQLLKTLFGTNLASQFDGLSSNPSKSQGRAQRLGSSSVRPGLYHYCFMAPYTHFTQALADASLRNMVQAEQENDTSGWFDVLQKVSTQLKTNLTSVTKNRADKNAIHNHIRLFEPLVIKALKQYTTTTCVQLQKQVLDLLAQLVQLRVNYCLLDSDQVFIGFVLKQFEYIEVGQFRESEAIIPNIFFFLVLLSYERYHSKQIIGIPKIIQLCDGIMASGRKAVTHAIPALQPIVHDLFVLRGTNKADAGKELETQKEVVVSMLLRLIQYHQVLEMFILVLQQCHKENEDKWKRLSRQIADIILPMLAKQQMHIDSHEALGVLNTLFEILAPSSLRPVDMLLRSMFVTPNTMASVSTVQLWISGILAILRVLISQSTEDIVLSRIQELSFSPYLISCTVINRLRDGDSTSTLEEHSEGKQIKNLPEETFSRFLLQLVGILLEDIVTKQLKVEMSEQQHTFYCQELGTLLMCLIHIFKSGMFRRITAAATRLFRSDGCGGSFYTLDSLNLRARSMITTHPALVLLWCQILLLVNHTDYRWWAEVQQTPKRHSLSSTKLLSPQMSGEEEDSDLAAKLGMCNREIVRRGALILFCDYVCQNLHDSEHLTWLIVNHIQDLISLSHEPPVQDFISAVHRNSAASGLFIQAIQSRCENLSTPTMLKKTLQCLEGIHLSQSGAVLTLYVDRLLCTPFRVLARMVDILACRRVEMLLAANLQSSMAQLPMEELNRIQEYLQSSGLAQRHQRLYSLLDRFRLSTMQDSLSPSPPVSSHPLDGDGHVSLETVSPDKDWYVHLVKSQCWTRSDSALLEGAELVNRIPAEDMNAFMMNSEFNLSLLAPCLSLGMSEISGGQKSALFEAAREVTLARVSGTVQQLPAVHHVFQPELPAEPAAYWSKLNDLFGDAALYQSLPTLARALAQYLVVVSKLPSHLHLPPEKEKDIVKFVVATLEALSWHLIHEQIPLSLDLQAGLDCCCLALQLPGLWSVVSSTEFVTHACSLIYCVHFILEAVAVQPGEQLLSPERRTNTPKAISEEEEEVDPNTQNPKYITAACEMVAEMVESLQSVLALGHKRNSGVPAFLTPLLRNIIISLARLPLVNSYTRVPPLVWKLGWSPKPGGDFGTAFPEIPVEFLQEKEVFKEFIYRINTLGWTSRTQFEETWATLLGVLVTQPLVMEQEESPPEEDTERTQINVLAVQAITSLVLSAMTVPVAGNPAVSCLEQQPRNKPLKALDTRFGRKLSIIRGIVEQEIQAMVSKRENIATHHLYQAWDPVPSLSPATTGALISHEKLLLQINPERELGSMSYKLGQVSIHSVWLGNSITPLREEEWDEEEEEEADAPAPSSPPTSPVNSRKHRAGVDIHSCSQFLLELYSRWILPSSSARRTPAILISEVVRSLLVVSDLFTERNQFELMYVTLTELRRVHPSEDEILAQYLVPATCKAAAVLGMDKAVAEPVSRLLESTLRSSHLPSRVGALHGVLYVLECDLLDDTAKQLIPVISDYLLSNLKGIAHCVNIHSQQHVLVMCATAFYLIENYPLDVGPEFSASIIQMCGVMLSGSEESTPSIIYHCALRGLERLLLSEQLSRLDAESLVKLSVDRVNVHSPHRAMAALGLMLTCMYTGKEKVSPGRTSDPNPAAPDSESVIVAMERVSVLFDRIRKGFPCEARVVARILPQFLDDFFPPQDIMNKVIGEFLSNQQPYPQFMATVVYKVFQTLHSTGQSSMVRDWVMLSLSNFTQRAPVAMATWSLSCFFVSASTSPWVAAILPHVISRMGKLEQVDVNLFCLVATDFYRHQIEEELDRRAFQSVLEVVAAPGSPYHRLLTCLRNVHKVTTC

For `O=c1cc(-c2ccccc2)oc2cc(O)c(O)c(O)c12`, in test [1], the remaining activity is 119% (inactive).

In test [2], `COc1ccc(-c2coc3cc(O)cc(O)c3c2=O)cc1` returned a normalised LDH release of 1.03.

With `NC(N)=NC(N)=Nc1ccccc1`, the remaining activity in test [1] was 119% (inactive).

As to `O=C(/C=C/c1ccc(O)c(O)c1)OCCc1ccccc1`, the remaining activity in [1] was 122% (inactive). Further, in test [3], the fold fluorescence is 6.87 [at 175.9 µM] (inactive).

Take `COc1ccc2cc1Oc1ccc(cc1)C[C@H]1c3cc(c(OC)cc3CCN1C)Oc1c(OC)c(OC)cc3c1[C@H](C2)N(C)CC3`: in [3], the fold fluorescence is 5.71 [at 80.3 µM] (inactive).

As to `C1CCc2nnnn2CC1`, the remaining activity in test [1] was 117% (inactive).

Consider `CCn1nc(C(=O)O)c(=O)c2cc3c(cc21)OCO3`, for which the inhibition in [4] (at 0.5 µM) was -36.2% (inactive); in test [4] (setting [15]), -30.8%; in test [4] (setting [16]) it was -40.5%; in [4] (setting [17]), 15.7%; in test [5] (at 0.5 µM) it was -51.5% (inactive); in test [5] (setting [18]), -50.7%. The inhibition in test [5] (setting [19]) was -58%; in [6] (at 0.5 µM), -4.61% (inactive); in test [6] (setting [20]) it was -9.5%; in [6] (setting [21]), -2.73%; in [7] (at 0.5 µM) it was -2.26% (inactive); in test [7] (setting [22]) it was -31.4%. In addition, the inhibition in test [7] (setting [23]) is -13.5%; in test [8] (at 0.5 µM), -9.44% (inactive); in test [8] (setting [16]), -16.5%; in test [8] (setting [17]), -17.7%; in test [9] (setting [24]), 14%; in test [9] (at 0.5 µM) it was -2.39% (inactive). The inhibition is 6.77% in test [9] (setting [25]), 10.8% (inactive) in [10], 8.46% in test [10] (setting [26]) and 10.9% in [10] (setting [27]).

As to `O=c1c(O)c(-c2ccc(O)cc2O)oc2cc(O)cc(O)c12`, in [11], the aggregation ratio was found to be 0.704.

For the compound `CC(=O)N[C@@H](CC(=O)O)C(=O)N[C@@H](CCC(=O)O)C(=O)O` (Ac-Asp-Glu-OH), in test [1], the remaining activity is 82.4% (inactive).

For `O=c1c(O)c(-c2ccc(O)c(O)c2)oc2cc(O)ccc12`, the inhibition is -4.27% (inactive) in test [4] (at 0.5 µM); -15.9% in test [4] (setting [15]); -18.5% in [4] (setting [16]); -12.6% in test [4] (setting [17]); 3.92% (inactive) in [5] (at 0.5 µM); -8.68% in [5] (setting [18]). Moreover, the inhibition in [5] (setting [19]) is 27.9%; in test [6] (at 0.5 µM), -0.08% (inactive); in test [6] (setting [20]), 1.14%; in test [6] (setting [21]), -0.856%; in [7] (at 0.5 µM), 3.05% (inactive); in test [7] (setting [22]), 1.82%. Moreover, the inhibition is -4.79% in test [7] (setting [23]); 1.64% (inactive) in test [8] (at 0.5 µM); -4.17% in test [8] (setting [16]); -0.986% in [8] (setting [17]); 14.5% in [9] (setting [24]); 1.05% (inactive) in test [9] (at 0.5 µM). The inhibition is 19.6% in test [9] (setting [25]), 10.6% (inactive) in [10], 1.09% in test [10] (setting [26]) and 26.6% in test [10] (setting [27]).

Regarding `c1ccc2c(Cc3c[nH]c4ccccc34)c[nH]c2c1`, the fold fluorescence in test [3] was 4.77 (inactive).

As to `O=C(CCc1ccc(O)cc1)c1c(O)cc(O)cc1O`, in test [12], the SSMD worked out at 2.09, the cell count amounted to 7280 and the plate-normalised HSF1 focus index was 1.13 (inactive).

Regarding `Cc1cc(O)c2c(c1)C(=O)c1cccc(O)c1C2=O`, in test [12], the SSMD worked out at 1.91, the cell count stood at 7380 and the plate-normalised HSF1 focus index was 1.07 (inactive).

Regarding `COc1c2ccoc2cc2oc(=O)ccc12`, the inhibition was -1.71% (inactive) in [4] (at 0.5 µM); -39.8% in test [4] (setting [15]); -31.5% in test [4] (setting [16]); 0.408% in test [4] (setting [17]); -46.9% (inactive) in test [5] (at 0.5 µM); -48% in test [5] (setting [18]). Besides, the inhibition was -47.5% in test [5] (setting [19]); -4.51% (inactive) in test [6] (at 0.5 µM); -4.11% in test [6] (setting [20]); -2.34% in [6] (setting [21]); -2.25% (inactive) in test [7] (at 0.5 µM); -12.4% in test [7] (setting [22]). Moreover, the inhibition was -7.34% in test [7] (setting [23]); -16.1% (inactive) in [8] (at 0.5 µM); -10.7% in [8] (setting [16]); 0.771% in test [8] (setting [17]); 5.68% in test [9] (setting [24]); -4.34% (inactive) in [9] (at 0.5 µM). Moreover, the inhibition in test [9] (setting [25]) is 13.5%; in test [10], 1.97% (inactive); in test [10] (setting [26]), -6.42%; in [10] (setting [27]) it was 7.69%.

Regarding `NC(N)=NCCCCN=C(N)N`, the protection in test [13] is 45% (active).

For `CN1CCc2cccc3c2C1Cc1ccc(O)c(O)c1-3` (stereo not drawn), the normalised LDH release in test [2] amounted to 0.891.

Take `C=C1c2c(Cl)ccc(O)c2C(O)=C2C(=O)[C@]3(O)C(O)=C(C(N)=O)C(=O)[C@@H](N(C)C)[C@@H]3[C@@H](O)[C@H]12`: the aggregation ratio in [11] came to 0.703.

Turning to `CN1CCc2c(c3ccccc3n2Cc2ccccc2)C1`, the protection in test [13] is 49% (active). Also, the normalised LDH release in test [2] came out at 0.901.

Regarding `Cc1cc(/C=C/c2ccc3cc(N(C)C)ccc3[n+]2C)c(C)n1-c1ccccc1`, in test [11], the aggregation ratio is 0.715.

`CC(C(=O)O)c1ccc(N2Cc3ccccc3C2=O)cc1` (stereo not drawn): in [14], the SMN1 luciferase ratio turned out to be 0.71, the SMN2/SMN1 luciferase ratio was 2.02 (active) and the SMN2 luciferase ratio is 1.4.

Turning to `COc1cc2ccc(=O)oc2cc1O`, the normalised LDH release in test [2] came to 0.874.

On to `CC(C)Cn1c(=O)n(C)c(=O)c2[nH]cnc21`, for which the fold fluorescence in test [3] was 4.08 [at 225 µM] (inactive).
